Experiment [1] in a line: antimalarial activity against Dd2 strain (AID 2302;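 active = growth inhibition above 50% at the single 2 µM test dose, taken to imply half-maximal potency below 2 µM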;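 note: 0% = DMSO untreated growth and 100% = chloroquine plus artemisinin killed control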). The following applies: P. falciparum Dd2 in RBCs, LDH growth readout, 72 h; at 2 µM; stronger effect = higher value.
Experiment [2] can be described thus: human hepatoma cell viability loss – ATP luminescence, cytotoxicity control for P. falciparum antimalarial project, primary screen (AID 2303;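 active = inhibition above 50%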;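 note: 0% = DMSO wells and 100% = digitonin-killed cells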). The following applies: HepG2 viability, 24-48 h, at 10 µM, stronger effect = higher value.
Experiment [3] addresses L-lactate dehydrogenase (Plasmodium falciparum (isolate CDC / Honduras)) (UniProt Q27743). Description: PfLDH activity inhibition – cell lysate, 3D7 strain, counter-screen for P. falciparum growth inhibition project (AID 2304).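 Note: 0% = vehicle and 100% = reference inhibitor.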 To be noted: P. falciparum 3D7 crude extract, LDH APAD/NBT absorbance; at 2 µM; stronger effect = higher value. For orientation: A counterscreen serves to expose hits that act by an unwanted route or on another target.

Experiment [4] in a line: inhibition of 3D7 malaria parasite growth – strain 3D7 (AID 2306).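 Note: 0% = DMSO wells and 100% = chloroquine plus artemisinin control wells.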 To be noted: P. falciparum 3D7 erythrocytic growth, LDH absorbance, 72 h; at 2 µM; stronger effect = higher value.
The target of experiment [5] is Calcium-dependent protein kinase 1 (Plasmodium falciparum (isolate 3D7)) (UniProt P62344). In words: PfCDPK1 kinase inhibitors, biochemical, TCAMS library (AID 1159585; cut-off not given, nearly all actives have IC50 up to about 0.98 µM;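 note: inhibitors leave more ATP so luminescence rises with inhibition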). The following applies: recombinant PfCDPK1, Kinase-Glo ATP depletion luminescence.
The target of experiment [6] is Plasmodium falciparum protein kinase 6 (PK6, PF3D7_1337100) (UniProt Q8IDW1). In words: PfPK6 kinase inhibitors, biochemical, TCAMS library (AID 1159586). To be noted: recombinant PfPK6, Kinase-Glo ATP depletion luminescence. (Kinase-Glo reads ATP consumption through a luciferase reaction.)
Experiment [7] deals with Protein kinase 7 (PK7), Plasmodium falciparum 3D7 (PF3D7_0213400) (UniProt Q7YTF7). In words: inhibition of Plasmodium PK7 catalytic activity – biochemical, TCAMS antimalarial set, Kinase-Glo luminescence (AID 1159587). The following applies: recombinant PfPK7, Kinase-Glo ATP depletion luminescence.
Experiment [8] deals with Calcium-dependent protein kinase 4 (Plasmodium falciparum (isolate 3D7)) (UniProt Q8IBS5). In words: PfCDPK4 kinase inhibitors, biochemical, TCAMS library (AID 1159588; cut-off not given, nearly all actives have IC50 up to about 0.91 µM). The following applies: recombinant PfCDPK4, Kinase-Glo ATP depletion luminescence.

Each structure is given as a SMILES string. A number with no mark means an inactive call. For some of these results: Measured potencies and affinities stand elsewhere. The source made the active and inactive calls. Unless noted, the rule behind the calls is not given here.

Among the data in PubChem BioAssay are growth inhibition, inhibition and outcome values, retold here.

L-lactate dehydrogenase (Plasmodium falciparum (isolate CDC / Honduras)), sequence (Q27743 whole entry, looked up): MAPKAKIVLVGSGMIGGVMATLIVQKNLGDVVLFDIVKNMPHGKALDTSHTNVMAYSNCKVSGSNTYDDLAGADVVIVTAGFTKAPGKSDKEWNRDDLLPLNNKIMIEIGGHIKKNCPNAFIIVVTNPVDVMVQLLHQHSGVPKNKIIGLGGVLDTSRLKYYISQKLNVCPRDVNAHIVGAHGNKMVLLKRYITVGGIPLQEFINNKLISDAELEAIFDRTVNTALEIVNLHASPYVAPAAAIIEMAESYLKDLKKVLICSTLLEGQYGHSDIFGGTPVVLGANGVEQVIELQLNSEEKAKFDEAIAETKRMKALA
Calcium-dependent protein kinase 1 (Plasmodium falciparum (isolate 3D7)), sequence (P62344 whole entry, looked up): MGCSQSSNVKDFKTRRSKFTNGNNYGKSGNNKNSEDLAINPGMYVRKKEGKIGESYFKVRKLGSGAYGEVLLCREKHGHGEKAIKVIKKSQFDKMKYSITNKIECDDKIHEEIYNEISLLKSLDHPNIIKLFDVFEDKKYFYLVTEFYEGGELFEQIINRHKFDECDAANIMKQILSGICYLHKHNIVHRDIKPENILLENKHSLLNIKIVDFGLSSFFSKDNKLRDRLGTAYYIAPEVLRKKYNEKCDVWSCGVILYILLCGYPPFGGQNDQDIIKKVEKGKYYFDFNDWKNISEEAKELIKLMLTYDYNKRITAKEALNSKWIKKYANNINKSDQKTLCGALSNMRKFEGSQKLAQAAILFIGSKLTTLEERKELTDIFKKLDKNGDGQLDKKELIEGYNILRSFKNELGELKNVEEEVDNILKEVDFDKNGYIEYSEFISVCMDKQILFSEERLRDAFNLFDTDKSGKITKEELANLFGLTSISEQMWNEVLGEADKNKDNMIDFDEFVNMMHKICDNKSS
Plasmodium falciparum protein kinase 6 (PK6, PF3D7_1337100), sequence (Q8IDW1 1-305): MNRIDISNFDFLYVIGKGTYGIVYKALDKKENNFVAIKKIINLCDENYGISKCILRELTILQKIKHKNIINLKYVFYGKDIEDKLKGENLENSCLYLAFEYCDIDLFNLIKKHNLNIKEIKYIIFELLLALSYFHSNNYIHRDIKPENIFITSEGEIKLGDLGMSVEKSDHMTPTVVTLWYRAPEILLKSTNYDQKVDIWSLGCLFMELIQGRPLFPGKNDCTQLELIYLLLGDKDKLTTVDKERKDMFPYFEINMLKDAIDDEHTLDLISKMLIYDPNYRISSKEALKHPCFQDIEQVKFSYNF
Protein kinase 7 (PK7), Plasmodium falciparum 3D7 (PF3D7_0213400), sequence (Q7YTF7 1-343): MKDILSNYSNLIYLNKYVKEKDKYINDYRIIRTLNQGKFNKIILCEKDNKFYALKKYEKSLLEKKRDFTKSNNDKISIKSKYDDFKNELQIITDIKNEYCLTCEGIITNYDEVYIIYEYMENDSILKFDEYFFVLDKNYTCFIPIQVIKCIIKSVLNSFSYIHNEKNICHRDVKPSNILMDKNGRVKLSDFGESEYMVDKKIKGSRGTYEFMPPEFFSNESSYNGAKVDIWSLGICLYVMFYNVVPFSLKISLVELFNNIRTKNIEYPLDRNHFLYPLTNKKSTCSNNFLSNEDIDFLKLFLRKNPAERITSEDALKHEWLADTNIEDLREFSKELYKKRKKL
Calcium-dependent protein kinase 4 (Plasmodium falciparum (isolate 3D7)), sequence (Q8IBS5 whole entry, looked up): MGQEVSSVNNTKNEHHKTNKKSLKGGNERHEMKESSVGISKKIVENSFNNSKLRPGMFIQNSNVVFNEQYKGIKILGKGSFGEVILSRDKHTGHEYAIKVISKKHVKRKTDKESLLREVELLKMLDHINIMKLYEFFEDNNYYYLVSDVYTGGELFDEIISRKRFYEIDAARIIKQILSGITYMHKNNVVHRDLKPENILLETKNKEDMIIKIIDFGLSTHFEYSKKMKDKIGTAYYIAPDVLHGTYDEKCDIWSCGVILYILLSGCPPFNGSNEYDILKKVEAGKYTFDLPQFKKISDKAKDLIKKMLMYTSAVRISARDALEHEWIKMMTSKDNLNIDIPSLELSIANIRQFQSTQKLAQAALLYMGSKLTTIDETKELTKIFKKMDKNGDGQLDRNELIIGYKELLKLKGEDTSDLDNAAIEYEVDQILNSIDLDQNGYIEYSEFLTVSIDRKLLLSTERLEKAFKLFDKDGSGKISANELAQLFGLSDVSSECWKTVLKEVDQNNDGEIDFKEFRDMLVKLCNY

By inhibition is commonly meant the change of the read-out against control, counted positive when it falls. Take `Cc1noc(C)c1-c1cccc(CNCc2ccc(-c3cccc(-c4nc5ccc(F)cc5[nH]4)c3)cc2)c1`: the values for the growth inhibition in experiment [1] and in experiment [4] were 84% (active) and 102% (active), respectively. Also, the inhibition in experiment [2] was 37%; in experiment [3], 4%. Besides, the outcome in experiment [5], in experiment [6], in experiment [7] and in experiment [8] was inactive.

For `Cc1ccc2[nH]c(-c3ccccc3N)cc2c1`, the growth inhibition is 8% in experiment [1] and 97% (active) in experiment [4]. The inhibition is 11% in experiment [2] and 8% in experiment [3]. For the same molecule, the outcome in experiment [5], in experiment [6], in experiment [7] and in experiment [8] was inactive.

Consider `COCCN1CCN(Cc2ccc(-c3cccc(-c4nc5ccccc5[nH]4)c3)cc2)CC1`, for which the growth inhibition was 10% in experiment [1] and 93% (active) in experiment [4]. For the same molecule, the figures for the inhibition in experiment [2] and in experiment [3] were 32% and 0%, respectively. Moreover, the result in experiment [5], in experiment [6], in experiment [7] and in experiment [8] was inactive.

Take `CN(C(=O)C(C)(C)Oc1ccc(Cl)cc1)C1CCN(CCCCCNC(=O)/C=C/c2ccc(Cl)c(Cl)c2)CC1`: the growth inhibition in experiment [1] is 26%; in experiment [4], 96% (active). Besides, the inhibition is 86% (active) in experiment [2] and 0% in experiment [3]. In addition, the outcome in experiment [5], in experiment [6], in experiment [7] and in experiment [8] was inactive.

`CCCCNCc1ccc(-c2nc(CN(Cc3ccc(Cl)c(Cl)c3)C(=O)CN(C)C)cs2)cc1`: the values for the growth inhibition in experiment [1] and in experiment [4] were 51% (active) and 100% (active), respectively. Also, the inhibition was 36% in experiment [2] and 7% in experiment [3]. For the same molecule, the result in experiment [5], in experiment [6], in experiment [7] and in experiment [8] was inactive.

In the case of `CCn1ccc2c(N3CCCCS3(=O)=O)cc(C(=O)N[C@@H](Cc3ccccc3)[C@H](O)CNC(C)(C)CCCC(C)C)cc21`, the growth inhibition in experiment [1] is 98% (active); in experiment [4] it was 96% (active). Moreover, the inhibition in experiment [2] is 23%; in experiment [3], -6%. Moreover, the result in experiment [5], in experiment [6], in experiment [7] and in experiment [8] was inactive.

Take `CC(C)CCNc1nc(NCc2ccccc2)c2cc(O)ccc2n1`: the growth inhibition in experiment [1] is 92% (active); in experiment [4] it was 103% (active). Besides, the results for the inhibition in experiment [2] and in experiment [3] were 25% and 3%, respectively. For the same molecule, the result in experiment [5], in experiment [6], in experiment [7] and in experiment [8] was inactive.

Turning to `CC(C)NCc1ccc(-c2ccc(NC(=O)c3ccc(C#N)cc3)cc2)cc1`, the values for the growth inhibition in experiment [1] and in experiment [4] were 0% and 90% (active), respectively. Besides, the figures for the inhibition in experiment [2] and in experiment [3] were 23% and -2%, respectively. The result in experiment [5], in experiment [6], in experiment [7] and in experiment [8] was inactive.

As for `Cc1ccc(CN2CCCN(Cc3cccc(NC(=O)c4ccc(-c5ccccc5)cc4)c3)CC2)cc1C`, the growth inhibition was 19% in experiment [1] and 84% (active) in experiment [4]. Moreover, the inhibition in experiment [2] is 43%; in experiment [3], -4%. For the same molecule, the result in experiment [5], in experiment [6], in experiment [7] and in experiment [8] was inactive.

`NC(N)=Nc1nc(-c2cccc(NC(=O)Cc3ccccc3)c2)cs1`: the growth inhibition is 9% in experiment [1] and 99% (active) in experiment [4]. Moreover, the inhibition is 1% in experiment [2] and -8% in experiment [3]. In addition, the outcome in experiment [5], in experiment [6], in experiment [7] and in experiment [8] was inactive.

On to `O=C(Nc1cccc(CN2CCCN(Cc3cccc(O)c3)CC2)c1)c1cc2ccccc2s1`, for which the growth inhibition in experiment [1] was 75% (active); in experiment [4], 101% (active). Besides, the figures for the inhibition in experiment [2] and in experiment [3] were 15% and -4%, respectively. Moreover, the outcome in experiment [5], in experiment [6], in experiment [7] and in experiment [8] was inactive.

For the molecule `CC(C)(Oc1c(C2CCN(CCCCNC(=O)c3ccc(-c4ccc(Cl)cc4)cc3)CC2)ccc2c1CCCC2)C(N)=O`, the growth inhibition was 5% in experiment [1] and 93% (active) in experiment [4]. In addition, the inhibition is 100% (active) in experiment [2] and 1% in experiment [3]. In addition, the outcome in experiment [5], in experiment [6], in experiment [7] and in experiment [8] was inactive.

On to `Cc1cccc2[nH]c(-c3ccc(-c4cccc(CN5CCN(CCN6CCOCC6)CC5)c4)s3)nc12`, for which the growth inhibition in experiment [1] was 83% (active); in experiment [4] it was 101% (active). Further, the inhibition is 33% in experiment [2] and -2% in experiment [3]. The result in experiment [5], in experiment [6], in experiment [7] and in experiment [8] was inactive.

Take `CC(C)c1sc(-c2ccc(C(C)(C)C)cc2)nc1C(=O)NCCCN1CCCC1=O`: the results for the growth inhibition in experiment [1] and in experiment [4] were 92% (active) and 96% (active), respectively. In addition, the results for the inhibition in experiment [2] and in experiment [3] were -2% and 1%, respectively. In addition, the outcome in experiment [5], in experiment [6], in experiment [7] and in experiment [8] was inactive.

As to `C=CCc1ccc(C[C@H](NC(=O)OC(C)(C)C)C(=O)OC)cc1`, the growth inhibition in experiment [1] and in experiment [4] was 98% (active) in each case. For the same molecule, the inhibition in experiment [2] is 77% (active); in experiment [3], 4%. The outcome in experiment [5], in experiment [6], in experiment [7] and in experiment [8] was inactive.

Regarding `N#Cc1ccc(N2CCN(Cc3cccc(-c4ccc(-c5nc6ccc(C(F)(F)F)cc6[nH]5)cc4)c3)CC2)nc1`, the growth inhibition in experiment [1] is 81% (active); in experiment [4], 101% (active). Also, the inhibition in experiment [2] was 39%; in experiment [3], -1%. Also, the result in experiment [5], in experiment [6], in experiment [7] and in experiment [8] was inactive.

Regarding `COc1ccc2ncc(F)c(CCN3CC[C@H](NCc4cc(C#N)c5c(c4)OCCO5)[C@H](O)C3)c2c1`, the growth inhibition was 47% in experiment [1] and 96% (active) in experiment [4]. In addition, the figures for the inhibition in experiment [2] and in experiment [3] were 51% (active) and 2%, respectively. The outcome in experiment [5], in experiment [6], in experiment [7] and in experiment [8] was inactive.

Take `CC1CCCCC1N(C)C1CCN(CCCNC(=O)C=Cc2ccccc2Cl)CC1` (stereo not given): the growth inhibition in experiment [1] is 14%; in experiment [4], 100% (active). Also, the inhibition in experiment [2] was 30%; in experiment [3] it was 3%. Also, the outcome in experiment [5], in experiment [6], in experiment [7] and in experiment [8] was inactive.

As to `Cc1cccc2[nH]c(-c3ccc(-c4cccc(NC(=O)C(=O)c5cccn5C)c4)cc3)nc12`, the growth inhibition was 17% in experiment [1] and 98% (active) in experiment [4]. Besides, the inhibition in experiment [2] is 30%; in experiment [3] it was 3%. For the same molecule, the outcome in experiment [5], in experiment [6], in experiment [7] and in experiment [8] was inactive.

Turning to `CCCNCc1ccc(-c2ccc(CN(C(=O)c3nn(-c4ccccc4)nc3C)C3CC3)cc2)nc1`, the growth inhibition in experiment [1] is -3%; in experiment [4], 101% (active). For the same molecule, the values for the inhibition in experiment [2] and in experiment [3] were 23% and -2%, respectively. In addition, the result in experiment [5], in experiment [6], in experiment [7] and in experiment [8] was inactive.
